The sample as a whole holds a higher share of hits than the screen did.
ERK EGF block: qHTS Assay for Inhibitors of the ERK Signaling Pathway using a Homogeneous Screening Assay; Stimulation with EGF. Potency, µM (highest dose often 11.5 µM), for inactives: at the top dose activity change, negative = inhibition, actives largely listed as inhibitors. HEK293-V1b, EGF-stimulated phospho-ERK AlphaScreen. actives 0.41% (n = 130,000); active = well fitted inhibition curve with a large enough effect;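 note: plate controls were stimulated vehicle wells for no effect and unstimulated vehicle basal for full effect; nearly all actives have a fitted effect of over 55% in size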
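Concentration-response of compounds against EGF-driven ERK phosphorylation in V1b-expressing HEK293 cells; 30 min preincubation, 5 min EGF, AlphaScreen detection; Normalized to DMSO basal and 25 nM EGF.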
* = called active by the depositor; ! = repeats disagree; [ ] = another dose, or the depositor's remark. Potency is the fitted concentration of half-maximal effect.

SMILES	ERK EGF block
CCOc1cc(/C=C/c2cc(C(=O)O)c3ccccc3n2)ccc1OC	4%
CN(C)c1ncc2nc(-c3cc(F)cc(F)c3)c(=O)n(Cc3cccs3)c2n1	-11%
COc1ccc(Nc2c(-c3ccc(C)cc3)nc3cnccn23)cc1	-4%
Cc1nc2cc3sc(C)nc3cc2s1	-4%
COc1ccc2c(c1)O[C@H](c1ccc3c(c1)OCO3)[C@@H](OC(=O)Nc1ccc(C)c(Br)c1)C2=O	-8%
COc1ccc(-c2nn(-c3ccccc3)cc2/C=N/NC(=S)NC(C)C)cc1OC	-7%
Cc1ccc(SC[C@H](c2ccccc2)N2CCN(CC(C)C)CCC2=O)cc1	32µM*
Cn1cccc1/C=N/N1CCN(Cc2cccc3ccccc23)CC1	18µM*
COCOc1ccc(OC)cc1C(=O)/C=C/c1ccc(OC)c(Br)c1	-11%
CC/C=C\C/C=C\C/C=C\C/C=C\C/C=C\CCC(=O)O[C@H](COCCCCCCCCCCCCCCCC)COP(=O)([O-])OCC[N+](C)(C)C	1%
CN1/C(=C\C=N\NC(=O)c2ccc(O)cc2)C(C)(C)c2ccccc21	0%
O=C(COc1ccccc1[N+](=O)[O-])Nc1ccc(CN2CCOCC2)cc1	3%
COC(=O)[C@@]1(Cc2ccc(OC)cc2)[C@H]2c3cc(C(=O)N(C)C)n(Cc4ccc(C(F)(F)F)nc4)c3C[C@H]2CN1C(=O)c1ccccc1	0%
CC(=O)/C(=C\c1ccccc1)CC(=O)O	29%
Cc1ccc(C(=O)N/C(=C/c2ccco2)C(=O)O)cc1	-4%
Cc1noc(C)c1C(=O)N1CCC[C@@]2(CCN(c3ncccn3)C2)C1	-3%
COc1ccccc1-c1cncnc1NCc1cccc(C)c1	23%
COc1ccc(N2CCC(CNC(=S)Nc3cc(C)ccc3C)C2)cc1 (centres undefined)	14µM*
CC1=C(/C=N/Nc2ccc([N+](=O)[O-])cc2[N+](=O)[O-])C(C)(C)CCC1	14µM*
COc1cccc(-c2oc3ccccc3c(=O)c2O)c1	16%
CCN(CC)Cc1ccc(NC(=O)c2sc3cc(Cl)ccc3c2Cl)cc1	28µM*
CC(C)(C)c1cc[n+](C2=C([O-])c3ccccc3C(=O)/C2=N\S(=O)(=O)c2cccs2)cc1	2%[57.5 µM]
COc1ccc2c(c1)C(=O)[C@H](OC(=O)N[C@H]1CCCc3ccccc31)[C@@H](c1ccc(OC)c(Br)c1)O2	-7%
CCCCC/C=C\C/C=C\C/C=C\CCCCCCC(=O)NCC(=O)O	-6%
Cc1cc(Cl)c2ccccc2n1	-2%
SMILES	ERK EGF block
COc1ccc(-c2nn(-c3ccccc3)cc2/C=N/N=C(N)N)cc1OC	25µM*
CC(=O)OC1CC[C@]2(C)C(CC(OC(C)=O)[C@@]3(C)C4=CC(=O)OC(c5ccoc5)[C@]4(C)CCC23)C1(C)C (some centres undefined)	33%
N#CCCn1c(=O)c(-c2ccccc2)nc2cnc(OCc3ccccc3)nc21	11%
Cc1ccc(C(=O)N/N=C/c2ccc(-c3ccccc3[N+](=O)[O-])o2)cn1	2%
C1=C(CCNc2ncnc3nc[nH]c23)CCCC1	5%
Cc1nc2ccccc2nc1OCC(=O)Nc1ccc(F)cc1	-11%
Cc1cc(O)c(C(C)C)cc1NC(=O)c1ccccc1Cl	-3%
O=[N+]([O-])c1cc(C(F)(F)F)cc([N+](=O)[O-])c1NN=C1CCCCC1	18µM*
CCCN1C(=O)/C(=C/c2ccncc2)SC1=S	2%
CCCCC[C@H](O)/C=C/C=C\C/C=C\C=C\[C@@H](O)CCCC(=O)O	-13%
CN(C)/C=C1\C(=O)ON=C1c1ccccc1	3%
CS(=O)(=O)CCCCN=C=S	22%
CC1CC2(C)Oc3ccccc3C3OCC1(COC(=O)Nc1ccccc1)C(C)C32 (centres undefined)	-13%
CC1=CC(=O)OC1Cc1ccc2ccccc2n1 (centres undefined)	2%
O=C(Nc1ccc(Cl)c(Cl)c1)Nc1cc(C(=O)NC2CC2)ccc1Cl	28µM*
Cc1cc(N/N=C/c2ccc(O)cc2O)nc(-n2nc(C)cc2C)n1	-3%
COC(=O)CCC(=O)OC1(C)C(=O)C=C2C=C(CCCNC(=O)OC(C)(C)C)OC=C2C1=O (centres undefined)	-6%
C/C=C(\C)[C@H](O)C[Si](C)(C)c1ccccc1	4%
COc1cc(C)c(NC(=S)Nc2cccc(Cl)c2)cc1OC	-4%
Oc1ccc2ccccc2c1CN1CCN(c2ccccc2F)CC1	0%
CCN(CC)c1ccc(/C=C2/SC(=O)N(C(C)C)C2=O)o1	28µM*
COc1ccc(-c2csc(NC(=O)c3ccoc3C)n2)cc1	16µM*
O=[N+]([O-])c1ccc(N/N=C2\CC3CC=CC23)cc1 (centres undefined)	-13%
CN(C1=C(N2CCOCC2)C(=O)c2ccccc2C1=O)c1ccccc1	11µM*
CCOC(=O)/C=C/CCC/C=C/C(=O)c1ccccc1	-7%
SMILES	ERK EGF block
Cc1sc2ncnc(N/N=C/c3ccccc3O)c2c1C	4%
CC1CC1C(=O)OCC(=O)Nc1ccccc1Oc1ccccc1 (centres undefined)	12%
O=[N+]([O-])c1c(Nc2ccccn2)cc(Cl)c2nonc12	14µM*
CC1C(NC(=O)/C(=N/OC(C)(C)C(=O)O)c2csc(N)n2)C(=O)N1S(=O)(=O)O (centres undefined)	5%
COc1cccc2c1C(=O)c1c(O)c3c(c(O)c1C2=O)C[C@@](O)(C(C)=O)C[C@@H]3O[C@H]1C[C@H](N)[C@H](O)[C@H](C)O1	25µM*!
COCC1=C2c3ccccc3[C@H](C[N+](=O)[O-])C(C(=O)OC)(C(=O)OC)C[C@@H]2n2c(=O)n(-c3ccccc3)c(=O)n2C1	-12%
COC(=O)C1(C(=O)OC)C[C@H]2CON=C2[C@H]1c1ccccc1	2%
CC(C)[C@H](NC(=O)c1ccccc1)C(=O)OCc1nc2scc(-c3ccccc3)c2c(=O)[nH]1	35µM*
COc1ccc(C2c3c(ncn(CCCO)c3=N)Oc3ccc4ccccc4c32)cc1OC (centres undefined)	-2%[57.5 µM]
CC(C)CN1CCC2(CC1)CCN(S(=O)(=O)c1ccccc1)CC2	7%
CCCNC[C@H](O)COc1ccccc1C(=O)CCc1ccccc1	10%
O=C(O)c1ccc(NC2=Nc3cccc4cccc2c34)cc1	4%[57.5 µM]
O=C(Nc1cccc(Cl)c1)c1cccc(Oc2ccc([N+](=O)[O-])cc2Cl)c1	-4%
C=CC(C)(C)c1[nH]c2ccccc2c1C1=C(O)C(=O)C(c2c[nH]c3c(CC=C(C)C)cccc23)=C(O)C1=O	-11%
COc1cc(N)c(Cl)cc1C(=O)N[C@H]1CCN(CCCOc2ccc(F)cc2)C[C@@H]1OC	5%
C[C@@H](O)C#C[Si](C)(C)c1ccccc1	-1%
COc1ccccc1N1C(=O)C2CCC(c3ccccc3)CC2C1=O (centres undefined)	5%
COc1ccc2c(c1)c(CC(=O)NCc1ccc3c(c1)OCO3)c(C)n2C(=O)c1ccc(Cl)cc1	-7%
COc1ccccc1-c1cn[nH]c1-c1ccc(OCc2ccc([N+](=O)[O-])cc2)cc1O	8%[57.5 µM]
Cc1c(N=c2scc(-c3ccccc3)n2C)c(=O)n(-c2ccccc2)n1C	9%
CC1CCCN(C2=C(Cl)C(=O)N(c3cccc(Cl)c3)C2=O)C1 (centres undefined)	1%
COC(=O)N/N=C/c1ccc([N+](=O)[O-])o1	-11%
Cc1sc2ncnc(N/N=C/c3ccc(O)cc3)c2c1C	-2%
Cc1cc(N=Nc2ccc(Cl)cc2)cc(CN2CCOCC2)c1O	16µM*
O=C(Nc1ccc(OC(F)(F)F)cc1)N1CCN(c2ccnc3cc(Cl)ccc23)CC1	-2%[57.5 µM]
COc1ccc(-c2nc(-c3ccccc3)oc2Nc2c(C)cccc2C)cc1	-20%

Screening results from PubChem.
